Screens: PubChem, National Center for Advancing Translational Sciences (NCATS)
Only some compounds are listed: those with a hit (about 12% of all), similar ones and a draw of the others.
Shiga toxin inh: A qHTS for Small Molecule Inhibitors of Shiga Toxin; inhibition, % at 38.7 µM; actives 9.2% (n = 290,000); Vero cells, Shiga toxin protein synthesis inhibition reporter; in the data active = inhibition mostly above about 28%, no sharp cut-off; inactive = mostly below about 43%; note: 0% is about no effect
NS1 inh: qHTS Assay for Inhibitors of Influenza NS1 Protein Function | Potency, µM (series often up to 46.1 µM), for the others: at the top dose activity, positive = more growth | actives 0.4% (n = 270,000); note: potency is the fitted concentration of half-maximal effect; actives are rising curves; nearly all actives have a fitted effect of over 50% in size
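A cell-based growth assay was used: compounds that relieve NS1-induced slow growth of budding yeast raise OD600. Assay medium was yeast nitrogen base with ammonium sulphate and -URA supplement, pH 6.0, with 2% galactose.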
SARS PLpro yeast: qHTS of Yeast-based Assay for SARS-CoV PLP; AID 485353, 2010; actives 0.19% (n = 330,000); Potency, µM (titrated, usually from 32.9 µM), for inactives: at the highest dose activity, positive = growth rescue, most hits filed as activators; S. cerevisiae expressing SARS-CoV PLpro, growth rescue; note: potency is the fitted concentration of half-maximal effect; 0% is about no effect; nearly all actives have a fitted effect of over 55% in size
Cycloheximide cs: Cycloheximide Counterscreen for Small Molecule Inhibitors of Shiga Toxin | actives 12% (n = 300,000) | max response, % | cell reporter, cycloheximide protein synthesis inhibition counterscreen; in the data active = max response mostly above about 13%, no sharp cut-off; inactive = mostly below about 14%; note: read at 38.3 µM for the half of the compounds with a filed dose; 0% is about no effect
* hit, by the source's call; ? = inconclusive; . = no result given; + = active, no number. Unless noted, calls come from the whole dose curve.

SMILES | Shiga toxin inh | NS1 inh | SARS PLpro yeast | Cycloheximide cs
COc1cc(C(=O)N[C@@H](Cc2c[nH]c3ccccc23)C(=O)O)cc(OC)c1OC | 67* | 7% | 0% | 35*
CC(OC(=O)CN1C(=O)c2ccccc2C1=O)C(=O)NC1CCCCC1C (stereo not drawn) | . | . | 1% | .
Cc1nc(NC(=S)NC(=O)c2ccccc2)sc1C | 69* | -2% | 0% | 39*
Cc1nc2cc(C)c(C)cc2s1 | 18 | . | 0% | 22*
COCCCNC(=S)NNC(=S)Nc1cccc(Cl)c1 | 90* | -37% | -4% | 28*
Cn1c(=O)[nH]c(=O)c2c1nc(N1CCCCCC1)n2CCCSc1nc2ccccc2o1 | -6 | -77% | 0% | -3
O=C1C2C3C=CC(C4CC34)C2C(=O)N1/N=C/c1cccs1 (stereo not drawn) | 49* | 14% | -30% | 51*
CCN(C)c1ccc(/C=N\n2nnnc2N)cc1 | 65* | -8% | ? | 29*
CC(OC(=O)CCc1c[nH]c2ccccc12)C(=O)c1ccccc1 (stereo not drawn) | 17 | -4% | -1% | 2
CCCCOC(=O)Nc1ccc(N(C)C)cc1 | 116* | 17% | 10% | 80*
COc1ccc(CNC(=O)c2ccccc2[N+](=O)[O-])cc1 | -7 | 4% | 1% | -2
Cc1cc(C(=O)CSc2nnc(-c3ccccc3F)o2)c(C)n1Cc1cccs1 | 32 | -3% | ? | 19*
COc1ccccc1CN1CC(C(=O)NCCC2=CCCCC2)CCC1=O (stereo not drawn) | 2 | -1% | -1% | 17
Cc1cccc(C)c1OCc1cc(C(=O)N(C)CCc2ccccn2)no1 | -23 | -19% | 2% | 11
O=C(Nc1ccccc1)c1cccc(S(=O)(=O)NCc2ccco2)c1 | 52* | 3% | -11% | 50*
C/C(=N\NC(=O)c1cccc(S(=O)(=O)N2CCCC2)c1)c1cccs1 | 50* | . | 6% | 19*
CC1CCN(c2nc3ccc(C(=O)N4CCN(Cc5ccc6c(c5)OCO6)CC4)cc3s2)CC1 | + | 9% | 8% | 136*
COc1ccc(O)c(/C=N/NC(=O)CCC(=O)Nc2ccc(F)cc2)c1 | -4 | 16% | 2% | 1
CC(C)(C)c1cc(NC(=O)Nc2ccc(Cl)cc2Cl)no1 | 78* | -2% | -3% | 19*
CCOCCCNC(=S)NCCc1ccccc1 | 108* | -5% | 8% | 43*
CCOC(=O)C1=C(C)N2C(=C(C#N)[C@@H]1c1ccc(C(=O)OC)cc1)SC[C@@]2(O)C(C)(C)C | -4 | 21% | -15% | 10
Cc1cc(C)cc(Nc2ccc(C(=O)O)cc2[N+](=O)[O-])c1 | -9 | -2% | -2% | -3
CCOC(=O)C1=CC[C@@H](c2cc(OC)c(OC)c(OC)c2)N(S(=O)(=O)c2ccc(C)cc2)[C@H]1C(=O)OCC | . | . | 3% | .
Cc1ccccc1-n1c(C)cc(/C=N/Nc2ccc([N+](=O)[O-])cn2)c1C | 91* | 12% | -6% | 36*
Cc1ccc(CCCNC(=O)C2CCC(=O)N(Cc3cccc(F)c3)C2)cc1 (stereo not drawn) | -2 | 0% | -1% | 14*
SMILES | Shiga toxin inh | NS1 inh | SARS PLpro yeast | Cycloheximide cs
C=CCNC(=O)Cc1ccc(S(=O)(=O)N2CCOCC2)s1 | . | . | 2% | .
COc1cc(/C=N\NC(=O)OC(C)(C)C)ccc1OC(=O)c1ccco1 | 82* | . | -2% | 19
Cc1cc(C)c(C)c(S(=O)(=O)N2CCN(C(=O)c3ccccc3OCc3c(C)noc3C)CC2)c1C | . | . | -2% | .
Cc1ccc(N(C)S(=O)(=O)c2ccc(-c3cnc(C4CC4)o3)cc2)cc1 | 7 | 8% | -5% | -3
CC(C)(C)OC(=O)N/N=C/c1cccc([N+](=O)[O-])c1 | 82* | . | 1% | 50*
CCOC(=O)N1CCN(C(=O)CSCc2ccccc2Cl)CC1 | 44* | -3% | 12% | 26
CC(=O)Nc1cccc(C)c1 | . | . | -11% | .
Clc1ccc(N=c2ssnc2Cl)cc1 | 40* | -51% | -91% | 11
CCOc1ccc(N(CC(=O)Nc2ccc(C)c(C)c2)S(C)(=O)=O)cc1 | 107* | 1% | 3% | 78*
O=C(NS(=O)(=O)Nc1ccccn1)c1c[nH]c2ccccc12 | -3 | 2% | 0% | 0
O=C1CN(C(=O)CNC(=O)c2ccc(Cl)cc2Cl)CCN1 | -6 | 5% | -12% | -10
Cc1ccc(-n2c(CCc3nc4ccccc4[nH]3)n[nH]c2=S)cc1 | -8 | 0% | 0% | -3
COc1ccc(N2CCN(C(=O)c3ccc4nc(N5CCCCC5)sc4c3)CC2)cc1 | 44* | -82% | 2% | 53*
Cc1ccccc1NC(=O)/C(C#N)=C/c1ccsc1 | 37* | 3% | -3% | 25*
CN(c1ccccc1)S(=O)(=O)c1cccc(C(=O)Nc2ccc3c(c2)CCC3)c1 | 82* | 24% | -27% | 21*
CCCC/C(=N\NC(=O)c1ccc(Br)o1)c1ccccc1 | 46* | -1% | -6% | 32*
COc1ccc(S(=O)(=O)N2CCC(C(=O)N[C@H](C(=O)NC3CCCC3)C(C)C)CC2)cc1 | -3 | 1% | -2% | -1
